Pol iota inh: blocks human DNA polymerase iota activity. Potency, µM (top dose mostly 115 µM), for inactives: at the top dose activity, negative = inhibition, most hits filed as inhibitors. Q9UNA4. Pol iota fluorescent replication assay, 10 min. 390,000 tested, 1% active; also: potency is read from the fitted curve at half-maximal effect
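Pol iota at 10 nM preincubated 15 min with compounds at room temperature; reaction started with fluorescent substrate, 50 nM final. Fluorescence read kinetically at 0 and 10 min; buffer-only wells as negative control.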
12-LOX inh: blocks human arachidonate 12S-lipoxygenase; P18054; purified 12hLO, xylenol orange hydroperoxide absorbance; 580,000 tested, 1.1% active; Potency, µM (doses to about 108 µM), without a hit: top-dose activity change, negative = inhibition, usual class: inhibitors; also: potency is read from the fitted curve at half-maximal effect; % is scaled to controls: 0 for no effect and ±100 for the full control effect
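Purified human 12hLO at 150 nM in 25 mM Hepes, 0.01% Triton X-100, pH 7.0, preincubated 15 min at room temperature with compound. Reaction started with 40 uM arachidonic acid, 30 min at room temperature. Hydroperoxide measured by Fe-xylenol orange, 573/405 nm absorbance ratio.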
PI5P4K alpha inh: blocks human PI5P4K alpha kinase activity; P48426; PI5P4Kalpha enzyme, ADP-Glo luminescence, 60 min; stronger effect = lower value; max response, %; 330,000 tested, 1.2% active; AID 652105; active = max response of -50% or lower; inconclusive = between -30% and -50%; inactive = -30% or higher; also: value at the top dose of about 77 µM; % is scaled to controls: 0 for no effect and ±100 for the full control effect
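Compounds were pin-transferred onto PI5P4Kalpha and substrate in HEPES pH 7.4 buffer with EGTA, CHAPS and 5% DMSO. ATP (5 microM final) started the reaction, which ran 60 minutes at room temperature before ADP-Glo detection.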
POLH inh: DNA polymerase eta (human) inhibition; Q9Y253; recombinant Pol eta, fluorescent DNA replication assay; Potency, µM (titrated, usually from 114 µM), for inactives: at the highest dose activity change, negative = inhibition, usual class: inhibitors; 390,000 tested, 1.2% active; also: potency is read from the fitted curve at half-maximal effect; % is scaled to controls: 0 for no effect and ±100 for the full control effect
Target sequence (Q9Y253 whole entry, looked up): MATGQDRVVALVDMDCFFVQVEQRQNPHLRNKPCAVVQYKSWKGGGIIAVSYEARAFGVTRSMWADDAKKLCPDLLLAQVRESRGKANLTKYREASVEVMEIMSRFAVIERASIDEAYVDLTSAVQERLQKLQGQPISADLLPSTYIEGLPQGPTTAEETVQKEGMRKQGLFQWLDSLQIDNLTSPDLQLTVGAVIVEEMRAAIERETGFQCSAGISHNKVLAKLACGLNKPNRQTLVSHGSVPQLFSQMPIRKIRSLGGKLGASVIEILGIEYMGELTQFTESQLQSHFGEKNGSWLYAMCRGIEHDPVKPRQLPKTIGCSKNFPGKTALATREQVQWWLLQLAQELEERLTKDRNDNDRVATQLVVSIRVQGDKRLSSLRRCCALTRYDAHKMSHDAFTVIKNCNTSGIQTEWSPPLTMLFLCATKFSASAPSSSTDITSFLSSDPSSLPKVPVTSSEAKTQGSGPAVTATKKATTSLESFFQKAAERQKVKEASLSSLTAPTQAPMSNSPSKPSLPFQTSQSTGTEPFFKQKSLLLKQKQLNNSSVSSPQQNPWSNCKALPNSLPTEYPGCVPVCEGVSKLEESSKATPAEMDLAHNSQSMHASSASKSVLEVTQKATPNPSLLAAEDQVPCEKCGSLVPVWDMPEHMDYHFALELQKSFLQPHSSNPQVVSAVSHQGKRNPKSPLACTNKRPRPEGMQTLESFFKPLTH
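Pol eta at 10 nM preincubated with compounds 15 min at room temperature; reaction started with fluorescent substrate (50 nM final) and read kinetically at 0 and 10 min.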
Pol kappa inh: inhibitors of human DNA polymerase kappa; Potency, µM (series often up to 107 µM), for inactives: at the top dose activity, negative = inhibition, hits mostly inhibitors; AID 588579; Q9UBT6; 400,000 tested, 0.53% active; purified Pol kappa, fluorescent DNA synthesis assay, 10 min; also: potency is read from the fitted curve at half-maximal effect; % is scaled to controls: 0 for no effect and ±100 for the full control effect
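Readout: fluorescence, taken kinetically at 0 and 10 min. Conditions: 10 nM Pol kappa, 15 min RT compound preincubation, 50 nM substrate final. Controls: enzyme-free buffer wells.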
POLB inh: inhibitors of human DNA polymerase beta; P06746; Pol beta primer extension/strand displacement, fluorescence kinetic; Potency, µM (series often up to 114 µM), for the others: at the top dose activity change, negative = inhibition, usual class: inhibitors; 340,000 tested, 1.3% active; AID 485314; also: potency is read from the fitted curve at half-maximal effect; % is scaled to controls: 0 for no effect and ±100 for the full control effect
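Enzyme-only controls used 10 nM Pol beta; buffer lacking enzyme served as negative control. Compound preincubated 15 min, then 50 nM substrate added; 0 and 10 min reads at room temperature.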
* hit, by the source's call; u = inconclusive; x = not tested or not shown; ! = a repeat was not active; [ ] = remark or other dose. Sampled rows, rich in hits. Any-hit rate of the full collection: about 2.9%. Unless noted, calls follow the shape of the dose curve; as a rule, active = well fitted inhibition curve with a large enough effect; inconclusive = small, poorly fitted or top-dose-only effect, or another doubt; inactive = no such curve, though single readings can be large or run the other way.

SMILES	Pol iota inh	12-LOX inh	PI5P4K alpha inh	POLH inh	Pol kappa inh	POLB inh
COc1ccc(NS(=O)(=O)c2ccc(NC(=O)c3ccccc3)cc2)nn1	64%	0%	-14	3%	-17%	5%
COc1ccc(OC)c(S(=O)(=O)N2CCCCCCN(C)C(=O)[C@@H]3CCC[C@@H]32)c1	x	1%	x	x	x	x
Cc1c(C)c2cc(Cl)c(OC(C)C(=O)NCc3ccccn3)cc2oc1=O (configuration not stated)	x	10%	x	x	x	x
C=CCN1C(=O)/C(=C2/Sc3ccccc3N2CC)SC1=S	16%	-1%	3	-4%	-6%	u
Cc1ccc(Cl)c(OCc2nnc(SCC(=O)NC3CC3)n2C)c1	x	21%	x	x	x	x
CCOC(=O)c1sc(Nc2ccccc2Cl)nc1C	u	28µM*	-1	-14%	5%	9%
CC(C)c1ccc(NC(=O)C(c2ccc3c(c2)OCO3)N2CCCCC2)cc1 (configuration not stated)	-15%	-17%	1	-18%	-2%	6%
O=C(N/N=C/c1ccc(Br)cc1)c1ccc(F)cc1	-3%	21%	5	-11%	-5%	-10%
COc1cncc(-c2nc(-c3c(C)noc3C)cc3c2cc(C)n3CCN(C)C)c1	x	-3%[176 µM]	x	x	x	x
CSc1nc(N(CCO)CCO)c2sc3nc(-c4ccco4)c4c(c3c2n1)CCC4	1.8µM*	u	-89*	1.1µM*	10µM*	1.8µM*
Cc1ccc2cc(C3CC(c4ccco4)=NN3S(C)(=O)=O)c(Cl)nc2c1 (configuration not stated)	24%	u	u	-3%	-8%	-16%
Cc1ccc(/C=C/C(=O)N2CCN(S(=O)(=O)c3c(C)c(C)cc(C)c3C)CC2)o1	-7%	u	u	u	-2%	u
O=Nc1c2cc(-c3ccccc3)[nH]nc-2c2ccccc12	-6%	7%	-10	-8%	-6%	40µM*
COC(=O)C1=C(C)N=C2SC=C(CC(=O)NCCc3ccccc3)N2C1c1cccc(OC)c1 (configuration not stated)	x	67%	x	x	x	x
Cc1ccc(S(=O)(=O)N2CN(CC3CCCO3)c3nc4ccccc4nc32)c(C)c1 (configuration not stated)	71µM*	-28%	9	-18%	-18%	-8%
C/C(=N\Nc1ccc(F)cc1F)c1ccccc1O	99%	u	1	-17%	-14%	-4%
Cc1cccc(C)c1NC(=S)NC(C)CCc1ccccc1 (configuration not stated)	123%	40µM*	6	-8%	-18%	2%
O=C(c1ccccc1)c1ccc(OCC(O)CNCc2ccc(Cl)cc2)cc1 (configuration not stated)	1%	7.1µM*	16	-3%	-5%[60.1 µM]	1%
COc1ccc(/C=N/NC(N)=S)cc1OC(=O)c1cccc2ccccc12	4%	16µM*	-6	-15%	-10%	-1%
C=CCNC(=S)NC(=O)c1ccc(C)c(Br)c1	17%	35µM*	3	-22%	2%	52%
Cc1cc(C)cc(C(=O)NCC(=O)OCC(=O)N2c3ccccc3NC(=O)C2(C)C)c1	-26%	-5%	-6	-12%	-2%	14µM*
Cc1sc(/N=C/c2ccc(C(C)(C)C)cc2)c(C#N)c1C	x	-21%	x	x	x	x
COc1cccc(CC(=O)N2CC(Oc3ccc(-c4noc(-c5ccncc5)n4)cc3)C2)c1	x	5%	x	x	x	x
CCCCN(Cc1cc2cc(OC)ccc2[nH]c1=O)S(=O)(=O)c1ccccc1	x	0%	x	x	x	x
Cc1ccn2cc(-c3ccccc3)cc2c1	x	32µM*	x	x	x	x
SMILES	Pol iota inh	12-LOX inh	PI5P4K alpha inh	POLH inh	Pol kappa inh	POLB inh
Cc1ccnc(NS(=O)(=O)c2ccc(N3C(=O)c4ccccc4C3=O)cc2)n1	11%	9%	-3	-16%	-3%	28%
Cc1cccc(C(=O)Nc2nnc(S(=O)(=O)N3CCCc4ccccc43)s2)c1	16%	4%	x	u	-17%	-17%
NS(=O)(=O)c1ccccc1	49%	30%	2	-16%	-11%	20%
O=C(Cc1cccc(F)c1)NCCc1c[nH]c2ccccc12	x	3%	x	x	x	x
COc1ccccc1-c1cc(NCc2cnc(C)cn2)ncn1	x	5.6µM*	x	x	7%[60.1 µM]	x
Cn1c(N)c(C(=O)COC(=O)c2ccc([N+](=O)[O-])o2)c(=O)n(C)c1=O	50µM*	-12%	2	89µM*	-26%	-3%
O=C(O)CNS(=O)(=O)c1cccc(C(=O)/C=C/c2ccc(Cl)cc2)c1	x	-22%	x	x	x	x
O=C(NCCCN1CCOCC1)c1sc2cc(Cl)ccc2c1Cl	86%	-4%	-6	4%	-11%	23%
O=C1NC(=O)C(=Cc2ccccc2[N+](=O)[O-])S1	u	u	u	89µM*	-5%	x
CC(=O)Nc1cc(N=Cc2ccc(O)cc2O)c(Cl)cc1Cl	u	x	u	45µM*	-16%	5%
CC(C)(C)c1cc(N)n[nH]1	x	-4%	x	x	x	x
Fc1ccccc1Nc1n[nH]c(=S)s1	15%	25µM*	-74*	8%	-8%	27%
CCCCc1c(-c2ccccc2OC)ncn1Cc1ccccc1C	x	28µM*	x	x	x	x
COc1ccc(N2CCN(C(=O)CCn3ccn4nc5c(c4c3=O)CCCC5)CC2)cc1	x	33%	x	x	x	x
CC(C)Nc1nnc(SCc2cc(=O)n3ccsc3n2)s1	u	9%	-25	-17%	-18%	32µM*
O=C(O)c1cccc(NCc2ccc(F)cc2)c1	x	-26%	x	x	x	x
Cn1cc(C(=O)NCCNC(=O)C2CCCCC2)c2ccccc21	x	3%	x	x	x	x
CC(/C=C/C1(O)C(C)CC(O)CC1(C)C)OC1OC(CO)C(O)C(O)C1O (configuration not stated)	u	28%	7	35µM*	56µM*	25µM*
CCOC(=O)c1c(NC(=O)C2=C(C)NC(=S)NC2c2ccc(C)cc2)sc(C)c1C (configuration not stated)	141%	18µM*	0	-22%	-19%	-19%
CONC(=O)C(C)NC(=O)C12CC3CC(CC(C3)C1)C2 (configuration not stated)	x	-10%	x	x	x	x
Cc1ccc(Cn2c(C3CCCN3c3nc(-c4cc(Cl)c(N)c(Cl)c4)cs3)nc3cc(C(=O)NCCCO)ccc32)cc1 (configuration not stated)	45µM*	-2%	1	-12%	-11%	x
COCOc1cc(O)c2c(=O)c(OCOC)c(-c3ccc(OCOC)c(OCOC)c3)oc2c1	u	-3%	0	u	79µM*	x
O=C(/C=C/c1ccc(O)cc1)c1ccc(NC2=C(N3CCCCC3)C(=O)c3ccccc3C2=O)cc1	28µM*	-26%	-29	u	-11%	u
CN(Cc1ccc(-c2ccc(Cl)cc2)o1)C(=O)CNC(=O)c1ccc(Cl)cc1Cl	x	-30%	x	x	x	x
CCOC(=O)c1c(-n2c(C)cc(C=O)c2C)sc2c1CCCC2	0%	-24%	x	-12%	-12%	-20%
COCCNc1nc(NCc2ccccc2OC)c2cnn(C)c2n1	-8%	13µM*	x	x	1%[60.1 µM]	7%
